# A selection: hits, their analogues and other compounds. The true share with any hit is near 7.5%.
# FLuc counter – firefly luciferase modulation, counter-screen for miR-21 project; P08659; purified FLuc, Km substrates, luminescence inhibition; Potency, µM (titrated, usually from 57.5 µM), for inactives: at the top dose activity change, negative = inhibition, usual class: inhibitors; hit rate 6.9% among 360,000; AID 588342;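 note: plate controls were vehicle for no effect and reference inhibitor for full effect; nearly all actives have a fitted effect of over 55% in size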
# Target sequence (P08659 whole entry, looked up): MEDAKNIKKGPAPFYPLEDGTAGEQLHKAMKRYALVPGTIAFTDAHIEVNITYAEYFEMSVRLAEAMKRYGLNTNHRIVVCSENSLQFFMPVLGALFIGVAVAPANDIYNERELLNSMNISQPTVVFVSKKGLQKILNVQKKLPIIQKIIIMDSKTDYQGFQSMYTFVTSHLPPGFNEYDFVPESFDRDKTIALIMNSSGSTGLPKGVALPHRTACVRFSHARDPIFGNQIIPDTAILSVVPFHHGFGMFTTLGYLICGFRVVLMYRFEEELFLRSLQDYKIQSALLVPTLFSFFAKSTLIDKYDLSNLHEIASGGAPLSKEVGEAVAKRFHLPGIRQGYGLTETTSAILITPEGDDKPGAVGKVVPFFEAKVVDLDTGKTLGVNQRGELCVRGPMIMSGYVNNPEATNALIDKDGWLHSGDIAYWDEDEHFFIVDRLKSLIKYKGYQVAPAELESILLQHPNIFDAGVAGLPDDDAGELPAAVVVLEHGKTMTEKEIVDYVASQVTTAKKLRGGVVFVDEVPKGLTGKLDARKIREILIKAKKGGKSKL
#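 Purified P. pyralis luciferase (10nM final) with 10uM D-luciferin and 10uM ATP (Km levels) in 50mM Tris acetate pH 7.5, 10mM Mg acetate, 0.01% Tween-20, 0.05% BSA; qHTS 6-point titration, ~60 µM downward; luminescence read.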
# ELG1 genotox – inducers of genotoxicity in HEK293T ELG1-luciferase cells. HEK293T ELG1-luciferase reporter, luminescence, 16 h. hit rate 1.3% among 330,000. Potency, µM (titrated, usually from 46 µM), without a hit: top-dose activity change, positive = activation, usual class: activators; note: % of control where 0% means no effect; nearly all actives have a fitted effect of over 60% in size
#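 ELG1-luciferase HEK293T cells, 2,000/well; compound pinned in; 16 hr, 37 °C, 5% CO2; ONE-Glo, 30 min RT; luminescence on CCD imager.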
# NPC1 promoter act – NPC1 promoter activation. hit rate 2.4% among 320,000. Huh7 NPC1 promoter luciferase reporter, 24 h. Potency, µM (series often up to 9.22 µM), inactives show top-dose activation, actives largely listed as activators; note: % of control where 0% means no effect; nearly all actives have a fitted effect of over 60% in size
#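 Huh7 reporter cells (NPC1 promoter driving luciferase) are dosed with compound for 24 h at 37 °C, 5% CO2; luciferase detection reagent is then added and luminescence measured after 10 min at ambient temperature.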
# Rab9 prom act – activates the Rab9 promoter; Potency, µM (doses to about 9.22 µM), without a hit: top-dose activation, negative = inhibition, usual class: activators; Huh7 Rab9 promoter-luciferase reporter, luminescence, 24 h; hit rate 2.8% among 320,000; note: % of control where 0% means no effect; nearly all actives have a fitted effect of over 60% in size
#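 Huh7 cells stably carrying Rab9 promoter–luciferase reporter, plated 1500 cells/well, compound added after 2 h and incubated 24 h at 37 °C; luciferase luminescence then read after 10 min with detection reagent.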
# SMN2 splice enh – enhancers of SMN2 splice variant expression; Potency, µM (highest dose often 46.1 µM), inactives show top-dose activity change, positive = activation, most hits filed as activators; hit rate 2.8% among 210,000; AID 1458; HEK293 SMN2-luciferase splicing reporter, luminescence, 30-36 h; note: % of control where 0% means no effect; nearly all actives have a fitted effect of over 55% in size
#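 qHTS luciferase splicing reporter: luminescence rises when SMN2 exon 7 is included in transfected HEK293 cells. Compound exposure lasted 30-36 h at 37C, with 4.5 mM final sodium butyrate as control, followed by a ONE-Glo read.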
# KinaseGlo FLuc – counter-screen: inhibitors of Kinase-Glo firefly luciferase; Kinase-Glo luciferase, ATP luminescence, 8 min; Potency, µM (titrated, usually from 38.3 µM), for the others: at the highest dose activity change, negative = inhibition, hits mostly inhibitors; hit rate 0.28% among 200,000; note: % is set by controls: 0 for no effect and ±100 for the full control effect; nearly all actives have a fitted effect of over 60% in size
#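 Inhibition of Kinase-Glo luciferase light generation was assessed at 10 uM ATP in pH 7.2 imidazole buffer, with luminescence measured after eight minutes at ambient temperature.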
# * marks the source's active call; other numbers are inactive results; ? = inconclusive; · = not tested or not shown; [ ] = remark or other dose. Calls come from the whole dose curve; as a rule, active = well fitted curve in the direction sought with a large enough effect; inconclusive = small, poorly fitted or top-dose-only effect, or another doubt; inactive = no such curve, though single readings can be large; an effect the other way counts as inactive or inconclusive. Potency is the fitted concentration of half-maximal effect.
SMILES,FLuc counter,ELG1 genotox,NPC1 promoter act,Rab9 prom act,SMN2 splice enh,KinaseGlo FLuc
Clc1ccc(-n2ncc3c(NCc4cccs4)ncnc32)cc1,4%,-5%,3%,5%,-57%,-6%
COc1cccc(-c2cc(=O)c3cc(O)ccc3o2)c1,·,·,·,·,·,-8%
CC(C)c1ccc(NC(=O)COc2ccc(F)cc2C(=O)c2cnn(-c3ccccc3)c2)cc1,9.5µM*,16%,0%,?,?,-7%
COC(=O)Cc1ccc(NC(C)=O)cc1,0%,5%,7%,-4%,·,·
CC(C)CNC(=O)c1cc(-c2ccc3c(c2)OCO3)on1,1.9µM*,?,0.56µM*,0.5µM*,·,·
O=C(/C=C/c1ccc(OCc2cccc(Cl)c2)cc1)N1CCOCC1,?,-1%,1%,5%,-24%,3%
COC(=O)Cc1ccc(NC(=O)C(c2ccccc2)c2ccccc2)cc1,2%,0%,-1%,1%,0%,1%
CC1CN(C(=O)CSc2nc(-c3ccc(F)cc3)cs2)CC(C)O1 (stereo not given),-3%,-2%,-1%,0%,-46%,1%
CCC(C)(C)C1CCc2c(sc(NC(=O)c3ccccc3C(=O)O)c2C#N)C1 (stereo not given),11µM*,-7%,-3%,1%,·,·
O=C(Cc1ccc(F)cc1)NCCc1csc(-c2cccc(F)c2)n1,-3%,·,·,·,·,·
O=C(NN=C1CCCCC1)Nc1ccccc1Cl,19µM*,-2%,2%,-5%,·,·
Oc1c(Br)cc(/C=N/Nc2nncc3ccccc23)cc1Br,9.5µM*,12%,?,29%,·,·
Cc1ccc(S(=O)(=O)CCC(=O)Nc2ccccc2C)cc1,-1%,0%,-2%,-10%,·,·
Cc1ccc(N2C(=O)c3ccccc3C2O)nc1 (stereo not given),1.5µM*,?,?,0.28µM*,0.56µM*,4.5µM*
Cc1nn(-c2ccc(F)cc2)c(Cl)c1/C=N/NC(=O)c1cccs1,?,17%,?,2µM*,?,3%
COc1ccc(NC(C#N)c2ccc(OC)cc2)cc1 (stereo not given),3µM*,?,-1%,0%,-4%,-1%
COc1cc(/C=C(/C#N)c2nc3ccccc3[nH]2)ccc1OCC(=O)Nc1ccccc1C,4%,?,-4%,-5%,-10%,-9%
Cc1cc(/C([O-])=C(/C(=S)Nc2ccccc2)[n+]2ccccc2)c(C)n1-c1ccccc1,12µM*,10µM*,17%,22%,0%,1%
O=c1cc(-c2ccccc2)nc2cc(-c3ccc(Br)cc3)[nH]n12,-16%,3%,?,?,·,·
CCOc1ccc(-c2c(C)nn3c(-c4ccccc4)c(C(=O)NCCOC)cnc23)cc1OCC,-2%,·,·,·,·,·
C/C(=N/NC(=O)c1ccccn1)c1ccncc1,17µM*,?,3.5µM*,?,·,·
O=C(NNC(=O)c1ccccc1OCc1ccc(F)cc1)c1ccccc1O,27µM*,-2%,-28%,-37%,·,·
COc1cc(/C=N/Nc2nc3ccccc3[nH]2)ccc1O,4.8µM*,?,4%,3%,63%,-9%
Cn1cnc2c(=O)oc3ccc(S(=O)(=O)Nc4ccc(F)cc4)cc3c21,-7%,·,·,·,·,·
COc1ccc(/C=C2\SC(=S)N(CCCC(=O)Nc3ccccc3C(=O)O)C2=O)cc1OC,3%,-1%,6%,3%,·,·
SMILES,FLuc counter,ELG1 genotox,NPC1 promoter act,Rab9 prom act,SMN2 splice enh,KinaseGlo FLuc
CC(=O)Nc1nc(-c2ccc([N+](=O)[O-])cc2)cs1,1%,2%,18%,?,-19%,-2%
COc1ccc(NCc2nc3ccccc3n2CCOc2ccccc2)cc1,13µM*,21µM*,?,?,?,-2%
COc1ccccc1C(=O)Nc1nnc(SCC(=O)NCc2ccco2)s1,3.4µM*,2.3µM*,3.2µM*,2.2µM*,·,·
CC(=O)CSc1nc(-c2ccccc2)c(-c2ccccc2)o1,3%,-1%,0%,-1%,·,·
CC1(C)CC(=O)c2cnc(N3CCc4ccccc43)nc2C1,2.1µM*,?,2.8µM*,3.5µM*,·,·
COc1ccccc1CNC(=O)CSc1ncc(S(=O)(=O)c2ccc(C)c(Cl)c2)c(=O)[nH]1,13µM*,·,·,·,·,·
Cn1c2ccccc2c(=O)c2ccc(C#CC3(O)CCCCC3)cc21,0.38µM*,?,0.32µM*,0.32µM*,·,·
Cc1cc(=O)oc2cc(OC(=O)c3ccco3)ccc12,17µM*,0%,0%,-8%,·,-11%
Cc1cc(NC(=O)Cc2ccsc2)ccc1Br,17µM*,2%,22%,23%,·,·
Cc1cnc(C(=O)OCC(=O)Nc2ccc(OCc3ccccc3)cc2)cn1,?,?,2.8µM*,2.5µM*,·,·
O=C(/C=C/c1ccccc1[N+](=O)[O-])c1ccccc1Br,?,-13%,17%,13%,25%,-1%
O=C(N=Nc1c(O)[nH]c2ccc(F)cc12)c1ccc(NS(=O)(=O)c2cccs2)cc1,?,1%,4%,7%,·,·
COc1cc(/C=N/N=C(\N)c2nonc2N)ccc1O,21µM*,?,12%,20%,17%,-11%
CCCCN1CC(=O)N2[C@H](c3ccc(Cl)cc3)[C@@H]3C(=O)N(CC)C(=O)[C@@H]3[C@]2(Cc2ccccc2)C1=O,0%,0%,1%,5%,·,·
COC(=O)c1c(NC(=O)c2ccco2)sc(C(=O)Nc2ccc(F)cc2)c1C,-2%,?,1.6µM*,1.6µM*,?,1%
Cc1ccc(S(=O)(=O)/C(C#N)=C/c2c(N3CCN(Cc4ccccc4)CC3)nc3ccccn3c2=O)cc1,2%,-5%,-1%,3%,·,·

# Compound activity: PubChem BioAssay, National Center for Advancing Translational Sciences (NCATS)
